A short description of assay [1]: reducers of endogenous Her2 protein level, primary screen, SKBR3 breast tumor cells, AlphaScreen, ATP viability (AID 461;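 active = Her2 level under about 52% in both replicate screens, with viability over 70% of control, limit read from the data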;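 for Her2 level: lower value means less Her2 protein in the cells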;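 for viability: percent of carrier control wells set as 100% viability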). The settings on record: 18-24 h, measured here: SKBR3 viability, ATP luminescence, at 10 µM.
In assay [2] the target is Receptor tyrosine-protein kinase erbB-2 (Homo sapiens) (UniProt P04626). Described as above. To be noted: 18-24 h, at 10 µM, stronger effect = lower value.
Sequence of Receptor tyrosine-protein kinase erbB-2 (Homo sapiens) (P04626 whole entry, looked up): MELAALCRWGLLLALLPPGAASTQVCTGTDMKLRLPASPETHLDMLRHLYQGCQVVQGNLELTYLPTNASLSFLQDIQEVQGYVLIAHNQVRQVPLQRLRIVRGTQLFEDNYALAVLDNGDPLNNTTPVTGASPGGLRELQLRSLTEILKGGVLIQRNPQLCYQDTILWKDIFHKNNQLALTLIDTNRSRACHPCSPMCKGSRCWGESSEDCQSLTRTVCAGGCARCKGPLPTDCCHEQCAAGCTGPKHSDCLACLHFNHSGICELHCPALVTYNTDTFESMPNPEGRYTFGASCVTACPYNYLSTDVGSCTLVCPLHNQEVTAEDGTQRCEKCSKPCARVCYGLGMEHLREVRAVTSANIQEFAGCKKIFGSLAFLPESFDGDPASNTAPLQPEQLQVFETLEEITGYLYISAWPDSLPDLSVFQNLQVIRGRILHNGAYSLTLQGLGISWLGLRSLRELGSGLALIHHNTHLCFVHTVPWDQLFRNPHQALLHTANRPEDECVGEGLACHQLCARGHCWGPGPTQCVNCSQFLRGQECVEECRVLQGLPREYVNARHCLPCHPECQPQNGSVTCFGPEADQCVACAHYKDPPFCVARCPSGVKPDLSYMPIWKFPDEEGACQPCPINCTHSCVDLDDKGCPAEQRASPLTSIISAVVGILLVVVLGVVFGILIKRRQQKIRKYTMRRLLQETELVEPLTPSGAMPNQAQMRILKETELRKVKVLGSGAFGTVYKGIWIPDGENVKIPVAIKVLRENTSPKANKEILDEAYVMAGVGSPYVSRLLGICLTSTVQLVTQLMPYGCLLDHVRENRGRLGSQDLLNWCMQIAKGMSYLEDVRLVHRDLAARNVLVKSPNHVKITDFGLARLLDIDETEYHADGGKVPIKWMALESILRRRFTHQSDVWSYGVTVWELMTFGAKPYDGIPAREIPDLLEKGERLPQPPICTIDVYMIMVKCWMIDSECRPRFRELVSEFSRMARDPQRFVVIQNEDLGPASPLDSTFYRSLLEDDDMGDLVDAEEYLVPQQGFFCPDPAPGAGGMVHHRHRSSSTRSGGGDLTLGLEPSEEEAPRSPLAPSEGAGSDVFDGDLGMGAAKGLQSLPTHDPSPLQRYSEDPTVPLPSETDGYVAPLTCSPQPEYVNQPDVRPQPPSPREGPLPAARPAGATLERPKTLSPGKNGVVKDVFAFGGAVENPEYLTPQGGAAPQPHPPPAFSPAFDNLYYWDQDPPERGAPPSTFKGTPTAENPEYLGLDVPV
Assay [3] is described as follows: SK-BR-3 cell growth inhibitors, pilot screen, 24 h, human (AID 572;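 active = viability at or below 10% of carrier control in both of two separate runs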;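 note: compound exposure lasted between 18 and 24 h rather than exactly 24 h; 100% = carrier-treated control wells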). The settings on record: SK-BR-3 viability, CellTiter-Glo luminescence, at 10 µM, stronger effect = lower value.
Assay [4] in a line: HUVEC growth inhibition – cell-based, human, primary screen (AID 575;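 active = viability at or below 30% in both replicate assays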;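 note: 100% = median of untreated cell wells with 0.1% DMSO on each plate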). To be noted: HUVEC proliferation, CellTiter-Glo luminescence, 72 h; at 10 µM; stronger effect = lower value.
The nature of assay [5]: growth inhibitors of H69AR lung tumor, primary screen, human, duplicate replicates (AID 580).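 Note: 100% = mean luminescence of untreated wells and 0% = no signal.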 The settings on record: H69AR lung tumor cells viability, ATP luminescence, 72 h; at 10 µM; stronger effect = lower value.
Assay [6] is described as follows: reversal of MRP1-mediated doxorubicin resistance, pilot screen, H69AR cells, doxorubicin co-treatment (AID 601;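 active = viability loss from added drug above about 55%, and viability with drug at most 40%, in both replicates, limit read from the data, passing the limit was not always enough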). To be noted: CellTiter-Glo, 72 h, at 10 µM; for differential viability (reversal): stronger effect = higher value.
Assay [7] is described as follows: 384-well plate pilot, post-Golgi transport modulator project, inhibition of yeast transport mutant growth (AID 636; in the data active = inhibition above about 31%). The settings on record: absorbance 615 nm, about 18 h, stronger effect = higher value.
The nature of assay [8]: growth suppression of yeast trafficking mutant, preliminary HTS, modulators of trafficking downstream of Golgi apparatus project, 1536-format plate, OD 615 nm (AID 637; in the data active = inhibition above about 30%). The settings on record: yeast transport mutant growth, absorbance 615 nm, 18 h; stronger effect = higher value.
The nature of assay [9]: OD615 S. cerevisiae growth inhibition, permissive medium, pilot counter-assay, permissive growth control for S. cerevisiae lifespan shortening project (AID 705;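 active = growth inhibition above 25% in both replicates, a cutoff set 3 SD above the mean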). The settings on record: OD615, 24 h, at 10 µM, stronger effect = higher value.
The nature of assay [10]: Restrictive medium S. cerevisiae growth inhibition, OD615, pilot screen of yeast lifespan reduction project, restrictive growth control (AID 706;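 active = growth inhibition above a set limit, 3 SD over mean compound inhibition, in both replicates, cut at about 43% in these data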;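 note: modified DeaD lifespan yeast strain shifted to restrictive glucose medium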). To be noted: OD615, 48 h, at 10 µM, stronger effect = higher value.
Assay [11] is described as follows: viability gain of MRP-1-high H69AR cells under doxorubicin, pilot screen, MRP-1 activator project, CellTiter-Glo, duplicate (AID 807;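 active = viability increase at or above a cutoff of the median across tested compounds plus 3 SD, cut at about 8.5% in these data, passing the limit was not always enough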;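 note: compound pretreatment 18-22 h then 72 h combined with doxorubicin; 0% = doxorubicin alone and 100% = vehicle without doxorubicin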). To be noted: H69AR viability with doxorubicin, CellTiter-Glo luminescence; at 10 µM; stronger effect = higher value.
Assay [12] in a line: growth suppression of beta-catenin knockout HCT116, pilot screen, human colon tumor cells (AID 823;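 active = cell viability at or below a set limit in both duplicate runs, the limit being the all-compound median minus 4 SD, cut at about 23% in these data, passing the limit was not always enough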;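 note: 0% = wells killed by 20 µM Hyamine and 100% = untreated DMSO cell wells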). To be noted: CellTiter-Glo, 60 h, at 10 µM, stronger effect = lower value.
Assay [13] in a line: growth suppression of PTEN-deleted HCT116, pilot screen, cell-based, HCT116 clonal line, CellTiter-Glo (AID 824;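 active = viability at or below 27.92% in each of two runs, the all-compound median minus 4 SD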;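 note: 0% = 20 µM Hyamine control and 100% = vehicle cell control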). The settings on record: 60 h, at 10 µM, stronger effect = lower value.
Assay [14] can be described thus: inhibitors of the yeast RAM network, pilot screen, dse1pr::URA3 reporter, 5-FOA selection (AID 869;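 active = inhibition over a set limit, the all-compound mean plus 3 SD, in both replicate runs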;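 note: 0% = DMSO wells with no growth and 100% = 10 µM 1-NA-PP1 with full growth; RAM network block rescues cells from 5-FOA so hits raise OD615 growth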). To be noted: S. cerevisiae dse1pr::URA3 5-FOA growth, OD615, 2 d; at 10 µM; stronger effect = higher value; strain carries analog-sensitive mutant Cbk1 kinase.
Assay [15] is described as follows: RAM signaling pathway blockade in yeast – S. cerevisiae, Pdr1DBD-CYC8 efflux-inhibited sensitized strain, primary screen (AID 1298;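 active = RAM network inhibition above 8.4% in each of two replicates, 3 SD over the compound average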;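 note: 0% = DMSO untreated cells without growth and 100% = 10 µM 1-NA-PP1 full growth; higher means more yeast growth rescued from 5-FOA killing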). To be noted: S. cerevisiae cbk1-as DSE1-URA3 strain, 5-FOA growth OD615, 2 d; at 50 µM; stronger effect = higher value.
The mark [16] stands for this setting: H69AR cells + 2 uM doxorubicin, measured here: viability with 2 uM doxorubicin, stronger effect = lower value.
The mark [17] stands for this setting: H69AR cells, compound alone cytotoxicity.

These results are taken from PubChem BioAssay.

SMILES strings stand for the structures. Inconclusive results are not listed. Calls of active or inactive are those of the source.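 Rule for the calls, unless noted: active = viability at or under a set limit in both replicates, limit being median viability minus 3 SD (cut at about 48% in these data, passing the limit was not always enough); inconclusive = at or under the limit in just one replicate; inactive = at or above the limit in both replicates.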

Take `CCOC(=O)/C=C1\CC(=O)Nc2nonc2N1`: the viability in [1] was 112%; in [3], 112% (inactive); in assay [4], 109% (inactive); in [5], 105% (inactive); in assay [6] (setting [16]), 95.7%; in [6] (setting [17]), 105%. For the same molecule, the figures for the viability in assay [12] and in assay [13] were 97.5% (inactive) and 95.3% (inactive), respectively. In assay [2], the Her2 level is 92.5% (inactive). Moreover, in assay [6] (H69AR cells + 2 uM doxorubicin), the differential viability (reversal) was 9.69% (inactive). The inhibition in assay [7] was -1.73% (inactive); in [8] it was 0.97% (inactive); in assay [14] it was 0.615% (inactive). Further, the growth inhibition in assay [9] is 0.64% (inactive); in assay [10], 9.22% (inactive). Also, the viability increase in assay [11] was -2.08% (inactive). Besides, the RAM network inhibition in [15] is 1.93% (inactive).

With `CC1CCCN(C(=O)CN2C(=O)c3ccccc3C2=O)C1` (stereo not given), the viability is 93.5% in assay [1]; 93.5% (inactive) in assay [3]; 93.8% (inactive) in assay [4]; 84.8% (inactive) in assay [5]; 91.6% in [6] (setting [16]); 84.8% in assay [6] (setting [17]). Also, the figures for the viability in assay [12] and in [13] were 101% (inactive) and 98.7% (inactive), respectively. The Her2 level in assay [2] is 104% (inactive). Besides, the differential viability (reversal) in assay [6] (H69AR cells + 2 uM doxorubicin) is -6.78% (inactive). Also, the inhibition in assay [7] is -3.59% (inactive); in assay [8], -6.33% (inactive); in assay [14], 1.7% (inactive). The values for the growth inhibition in assay [9] and in [10] were -15.4% (inactive) and -9.79% (inactive), respectively. Also, the viability increase in assay [11] was -0.25% (inactive). The RAM network inhibition in [15] is 0.38% (inactive).

On to `O=C(COc1ccc2ccccc2c1)N1CCCC1`, for which the viability in assay [1] is 101%; in [3], 101% (inactive); in [4] it was 85.3% (inactive); in assay [5], 90% (inactive); in [6] (setting [16]) it was 81.4%; in assay [6] (setting [17]), 90%. Also, the results for the viability in [12] and in assay [13] were 96.2% (inactive) and 101% (inactive), respectively. In assay [2], the Her2 level was 88.5% (inactive). Also, the differential viability (reversal) in assay [6] (H69AR cells + 2 uM doxorubicin) was 8.64% (inactive). Also, the inhibition in [7] is 0.38% (inactive); in assay [8], -6% (inactive); in assay [14], 0.745% (inactive). Also, the growth inhibition in [9] and in [10] was -2.41% (inactive) in each case. For the same molecule, the viability increase in assay [11] is -0.13% (inactive). Also, the RAM network inhibition in [15] was 6.48% (inactive).

Turning to `O=C(Cn1c(=O)[nH]c2ccsc2c1=O)NC1CCCCCC1`, the viability is 110% in assay [1]; 110% (inactive) in [3]; 111% (inactive) in assay [4]; 94.3% (inactive) in [5]; 97% in assay [6] (setting [16]); 94.3% in assay [6] (setting [17]). Besides, the viability in [12] is 106% (inactive); in assay [13] it was 99.2% (inactive). In addition, the Her2 level in assay [2] is 97% (inactive). The differential viability (reversal) in assay [6] (H69AR cells + 2 uM doxorubicin) is -2.65% (inactive). Besides, the inhibition is -7.16% (inactive) in assay [7], 2.17% (inactive) in assay [8] and 0.875% (inactive) in [14]. For the same molecule, the values for the growth inhibition in assay [9] and in assay [10] were -6.35% (inactive) and -17.4% (inactive), respectively. In addition, the viability increase in assay [11] is 1.49% (inactive). For the same molecule, the RAM network inhibition in [15] was 0.72% (inactive).

Turning to `CC(=O)N1c2c(cc(Br)cc2S(=O)(=O)NCC2COc3ccccc3O2)CC1C` (stereo not given), the viability in [1] is 97.5%; in [3], 97.5% (inactive); in [4], 88.9% (inactive); in assay [5], 81.7% (inactive); in assay [6] (setting [16]) it was 84.3%; in assay [6] (setting [17]), 81.7%. Also, the values for the viability in assay [12] and in assay [13] were 83.2% (inactive) and 81% (inactive), respectively. Besides, the Her2 level in [2] is 85% (inactive). For the same molecule, the differential viability (reversal) in assay [6] (H69AR cells + 2 uM doxorubicin) is -2.64% (inactive). Further, the figures for the inhibition in assay [7], in [8] and in assay [14] were -5.34% (inactive), -2.06% (inactive) and 0.495% (inactive), respectively. The results for the growth inhibition in [9] and in assay [10] were -0.935% (inactive) and 8.23% (inactive), respectively. In addition, the viability increase in [11] is 0.21% (inactive). In addition, the RAM network inhibition in assay [15] was 0.61% (inactive).

On to `Cn1c(=O)[nH]c(=O)c2c1nc(N1CCCCC1)n2CCSc1ncccn1`, for which the viability in [1] is 101%; in assay [3], 101% (inactive); in [4], 102% (inactive); in assay [5] it was 88.8% (inactive); in assay [6] (setting [16]), 92.5%; in [6] (setting [17]), 88.8%. Besides, the viability in assay [12] was 101% (inactive); in assay [13], 103% (inactive). Besides, the Her2 level in assay [2] was 89.5% (inactive). For the same molecule, in assay [6] (H69AR cells + 2 uM doxorubicin), the differential viability (reversal) was -3.65% (inactive). Besides, the inhibition in assay [7] is -3.2% (inactive); in assay [8], 0.83% (inactive); in assay [14], 2.44% (inactive). In addition, the growth inhibition in [9] was 1.54% (inactive); in assay [10] it was -4.51% (inactive). The viability increase in assay [11] is 1.1% (inactive). The RAM network inhibition in [15] is -0.42% (inactive).

With `CCN1C(=O)c2ccccc2S(=O)(=O)c2ccc(C(=O)NCc3cccnc3)cc21`, the viability in assay [1] was 95.5%; in assay [3], 95.5% (inactive); in assay [4], 85.6% (inactive); in assay [5] it was 91.5% (inactive); in assay [6] (setting [16]), 91.6%; in [6] (setting [17]), 91.5%. For the same molecule, the viability in assay [12] is 93.4% (inactive); in assay [13], 90.4% (inactive). The Her2 level in assay [2] is 114% (inactive). For the same molecule, the differential viability (reversal) in [6] (H69AR cells + 2 uM doxorubicin) was -0.065% (inactive). Also, the inhibition was 0.93% (inactive) in [7], 8.5% (inactive) in [8] and 0.65% (inactive) in assay [14]. In addition, the values for the growth inhibition in assay [9] and in [10] were -2.51% (inactive) and -4.21% (inactive), respectively. The viability increase in assay [11] is -2.25% (inactive). Moreover, in assay [15], the RAM network inhibition was 1.98% (inactive).

In the case of `N#Cc1cnc2sc3ccccc3n2c1=N`, the viability in [1] is 99%; in assay [3], 99% (inactive); in assay [4] it was 69% (inactive); in [5], 87.7% (inactive); in assay [6] (setting [16]), 90.5%; in assay [6] (setting [17]), 87.7%. Besides, the viability in assay [12] is 94.4% (inactive); in [13], 95.9% (inactive). Moreover, the Her2 level in assay [2] is 114% (inactive). Moreover, the differential viability (reversal) in assay [6] (H69AR cells + 2 uM doxorubicin) is -2.73% (inactive). Further, the figures for the inhibition in assay [7], in assay [8] and in assay [14] were -3.07% (inactive), 3.06% (inactive) and -0.405% (inactive), respectively. Also, the growth inhibition in assay [9] is 0.55% (inactive); in assay [10], 12.3% (inactive). The viability increase in assay [11] is -1.27% (inactive). Besides, in assay [15], the RAM network inhibition is 5.97% (inactive).

On to `Cc1cc(C)nc(/N=C2\NC(=O)CC(C(=O)O)N2c2ccc(Cl)cc2)n1` (stereo not given), for which the viability is 106% in assay [1]; 106% (inactive) in assay [3]; 88.7% (inactive) in assay [4]; 96% (inactive) in [5]; 92.9% in assay [6] (setting [16]); 96% in assay [6] (setting [17]). Further, the viability was 99.5% (inactive) in assay [12] and 102% (inactive) in [13]. Further, the Her2 level in assay [2] is 100% (inactive). Besides, the differential viability (reversal) in assay [6] (H69AR cells + 2 uM doxorubicin) is 3.08% (inactive). The inhibition in [7] was -6.53% (inactive); in assay [8], 5.17% (inactive); in assay [14], 1.93% (inactive). Moreover, the growth inhibition in [9] was 0.655% (inactive); in assay [10], 5.68% (inactive). For the same molecule, the viability increase in [11] was 1.08% (inactive). Moreover, the RAM network inhibition in assay [15] was 3.63% (inactive).

As for `O=C(CCn1c(=O)oc2ccccc21)NCc1ccco1`, the viability is 106% in [1]; 106% (inactive) in assay [3]; 89.9% (inactive) in assay [4]; 91% (inactive) in assay [5]; 81% in [6] (setting [16]); 91% in [6] (setting [17]). Also, the viability is 102% (inactive) in assay [12] and 99.4% (inactive) in [13]. Also, the Her2 level in assay [2] is 115% (inactive). The differential viability (reversal) in assay [6] (H69AR cells + 2 uM doxorubicin) was 10% (inactive). In addition, the inhibition in [7] was -3.47% (inactive); in assay [8] it was -5.17% (inactive); in [14] it was 2.08% (inactive). Besides, the results for the growth inhibition in [9] and in assay [10] were -2.37% (inactive) and -2.52% (inactive), respectively. Moreover, the viability increase in [11] was -1.66% (inactive). In addition, the RAM network inhibition in assay [15] is 2.93% (inactive).
